# Source: paper PMC5540273 (PLoS ONE, 2017)
# Key:
# Conditions in all cases: concentration: 1 μM,replicates: in singlicate; n = 1
# MTOR = test system: MTOR
# MUSK = test system: MUSK
# MYLK2 = test system: MYLK2
# MYLK4 = test system: MYLK4
# MYLK = test system: MYLK
# MYO3A = test system: MYO3A
# MYO3B = test system: MYO3B
# NDR1 = test system: T1, NDR1
# T1 construct: gene STK38
# NDR2 = test system: NDR2
# NEK10 = test system: NEK10
# 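Further: KINOMEscan kinase panel screen.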
SMILES,%Inh (MTOR) [%],%Inh (MUSK) [%],%Inh (MYLK2) [%],%Inh (MYLK4) [%],%Inh (MYLK) [%],%Inh (MYO3A) [%],%Inh (MYO3B) [%],%Inh (NDR1) [%],%Inh (NDR2) [%],%Inh (NEK10) [%]
C[C@@H](Oc1cc(-n2cnc3cc(-c4ccncc4)ccc32)sc1C(N)=O)c1ccccc1Cl [GSK479719],6,11,22,0,1,0,0,0,0,0
C[C@@H]1CNc2c(sc3ccc4nc(-c5ccc(O)cc5)ccc4c23)C(=O)N1,0,0,14,10,65,22,93.2,26,0,7
C[C@@H]1CCN(C(=O)N2CCCC2)C[C@@H]1N(C)c1ncnc2[nH]ccc12,8,0,5,3,2,1,0,4,0,30
CC(=O)Nc1ccc(-c2cc3ncnc(SCC(=O)O)c3s2)cc1,3,12,9,14,6,5,0,0,8,25
c1ccc(Oc2ccc(Nc3ccnc4ccc(-c5ccccn5)cc34)cc2)cc1 [GW407034],15,15,12,4,14,10,0,0,0,2
Cl.Nc1n[nH]c2cc(-c3ccccn3)ccc12 [GSK2189892],0,0,5,29,18,0,0,0,0,2
CCOC(=O)N1CCC(n2cnc(-c3ccc(F)cc3)c2-c2ccnc(N)n2)CC1 [SB-219952],66,0,20,21,45,17,0,0,0,0
O=C(Nc1ccc(Oc2ccc3nc(NC(=O)C4CC4)cn3n2)c(F)c1)c1cccn(-c2ccccc2)c1=O,21,99.5,0,0,0,0,0,3,0,0
CS(=O)(=O)c1cccc(CNc2nc(Nc3ccc4c(c3)[C@@H]3C[C@@H]4CNC3=O)ncc2C(F)(F)F)c1,12,26,12,0,12,13,54,85,6,0
COc1cccc(CNC(=O)NC2CCN(c3ccnc(Nc4cc(OC)c(OC)c(OC)c4)n3)C2)c1 (stereo not drawn) [GSK1379765],31,83,11,9,20,27,0,15,0,14
CC(C)c1nc(-c2cccc(NS(=O)(=O)c3ccccc3)c2)c(-c2ccnc(Nc3ccc4c(c3)CN(C)CC4)n2)s1 [GSK1649598],0,15,0,13,13,48,0,31,0,0
C[C@@H](Oc1cc(-n2cnc3ccc(-c4ccncc4)cc32)sc1C(N)=O)c1ccccc1Cl [GSK483724],32,28,48,94.9,13,0,0,10,0,12
CS(=O)c1ccc(-c2coc3ccc(-c4n[nH]c(=O)o4)cc23)cc1 (stereo not drawn),17,0,20,24,41,0,0,2,22,56
O=C(NOCC1CC1)c1cc(Br)c(F)c(F)c1Nc1ccc(I)cc1Cl,26,9,0,0,0,0,20,33,0,0
Cn1ccc2ncnc(Oc3ccc(NC(=O)Nc4ccnc(C(F)(F)F)c4)c(Cl)c3)c21,25,42,0,0,0,0,0,0,2,0
CCn1c(-c2nonc2N)nc2cncc(CNC3CCNCC3)c21.Cl [SB-747651],30,9,4,0,8,5,0,1,0,20
NC(=O)c1ccc(-c2cc3ncnc(SCC(=O)O)c3s2)cc1,39,0,0,0,0,0,3,31,0,0

SMILES,%Inh (MTOR) [%],%Inh (MUSK) [%],%Inh (MYLK2) [%],%Inh (MYLK4) [%],%Inh (MYLK) [%],%Inh (MYO3A) [%],%Inh (MYO3B) [%],%Inh (NDR1) [%],%Inh (NDR2) [%],%Inh (NEK10) [%]
O=C(Nc1cccc(Oc2ccc3nccn3n2)c1)Nc1cccc(C(F)(F)F)c1,23,51,0,0,0,0,3,0,0,0
C[C@@H]1CNc2c(sc3ccc4nc(-c5ccncc5)ccc4c23)C(=O)N1,50,0,2,11,62,0,27,18,0,7
CC(C)S(=O)(=O)N1CCN(Cc2ccc3c(c2)nc(NC(=O)c2ccsc2)n3C[C@H](O)c2ccccc2)CC1 [GW635815],14,27,15,0,16,8,0,35,24,2
Cc1cccc(-c2nc(Nc3ccncc3)c3sccc3n2)n1 [GW869641],75,0,4,0,35,9,21,35,0,24
COc1cccc(OC)c1C(=O)Nc1cccc(-c2nn3ccccc3c2-c2ccnc(Nc3cccc(F)c3)n2)c1 [GSK361065],0,3,0,0,87,28,13,17,13,0
CNC(=O)c1ccccc1Nc1nc(Nc2cccc(CS(C)(=O)=O)c2)ncc1C.O=CO [GSK1520489],2,69,18,99.8,30,28,0,92.2,80,14
O=C(Nc1n[nH]c2cc(-c3ccco3)ccc12)C1CC1 [SB-737447],0,0,86,6,44,14,0,0,22,0
Cc1ccc2c(-c3ccnc(Nc4ccc(C(F)(F)F)cc4)n3)cnn2n1 [GW819776],0,7,9,23,19,0,0,37,10,31
O=C(Nc1ccccc1)c1cccc(Oc2ccc3nccn3n2)c1,14,73,0,0,0,0,0,0,22,0
CC(C(=O)NC1CCN(c2ccnc(Nc3ccc(F)cc3)n2)C1)c1ccc(Cl)cc1 (stereo not drawn) [GSK1379713],17,6,3,0,0,0,0,15,0,0
Cn1ccc2ncnc(Oc3ccc(NC(=O)Nc4cc(C(C)(C)C)on4)c(Cl)c3)c21,37,80,13,0,17,0,40,0,1,0
CN1CCN(CCCNc2nccc(-c3c(-c4ccc(F)cc4)nn4cc(C(N)=O)ccc34)n2)CC1 [GW622475],5,6,10,5,26,10,0,33,0,25
Nc1nccc(-c2ccc3c(N)n[nH]c3c2)n1 [GSK1034945],0,9,85,83,21,8,0,0,0,0
O=C(NCC1CC1)c1ccc(-c2cc(C(=O)NC3CC3)ccc2F)cc1 [GW810445],21,0,0,0,0,0,8,0,7,0
CS(=O)(=O)Nc1ccc(-c2ccnc3[nH]ccc23)cc1 [GSK993273],9,24,27,95.5,43,0,0,20,6,71
Cn1ccc2ncnc(Oc3ccc(NC(=O)Nc4cccc(C(F)(F)F)c4)c(F)c3)c21,10,99.4,0,7,19,8,49,10,8,7
